PLK1 PBD inh: blocks phosphopeptide binding to human PLK1 polo-box domain. P53350. Plk1 PBD binding of FITC phosphopeptide, fluorescence polarization. Potency, µM, actives largely listed as inhibitors. hit rate 2.8% among 360,000. AID 720504; also: series mostly up to about 57 µM; nearly all actives have a fitted effect of over 65% in size
TrxR1 inh: rat TrxR1 inhibition. recombinant rTrxR1, NADPH fluorescence consumption, selenite substrate. Potency, µM (highest dose often 114 µM), most hits filed as inhibitors. hit rate 1% among 390,000. AID 588453; also: nearly all actives have a fitted effect of over 65% in size
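Rat TrxR1 (90 nM in the dispensed reagent) was pre-reduced with 400 uM NADPH for 5 min at room temperature, then incubated with compound for 15 min. After 400 uM selenite was added, NADPH fluorescence (Ex 340/Em 450 nm) was followed for 8 min.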
IDH1 R132H inh: inhibitors of human mutant IDH1 R132H | Potency, µM (series often up to 76.6 µM), most hits filed as inhibitors | IDH1-R132H enzyme, NADPH consumption, diaphorase/resazurin fluorescence | AID 602179 | hit rate 0.093% among 390,000; also: nearly all actives have a fitted effect of over 65% in size
Target sequence (O75874 whole entry R132H, stated change not applied): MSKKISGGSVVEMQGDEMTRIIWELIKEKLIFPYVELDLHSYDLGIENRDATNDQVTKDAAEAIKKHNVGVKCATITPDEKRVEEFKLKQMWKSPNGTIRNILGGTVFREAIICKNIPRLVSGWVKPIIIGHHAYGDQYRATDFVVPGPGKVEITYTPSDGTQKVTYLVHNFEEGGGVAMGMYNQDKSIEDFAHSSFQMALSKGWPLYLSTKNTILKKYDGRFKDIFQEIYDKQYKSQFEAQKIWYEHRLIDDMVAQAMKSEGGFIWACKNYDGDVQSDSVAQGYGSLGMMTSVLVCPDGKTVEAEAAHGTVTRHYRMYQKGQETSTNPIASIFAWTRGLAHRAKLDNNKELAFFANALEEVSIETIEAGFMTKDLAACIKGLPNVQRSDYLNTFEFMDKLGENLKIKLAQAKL
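IDH1-R132H (0.5 ug/mL) preincubated 30 min with compound, then NADPH (0.016 mM) and alpha-KG (2 mM) added; 80 min at RT, pH 7.5. Remaining NADPH coupled via diaphorase/resazurin to fluorescence (540/590 nm); concentration-response curves normalized to no-enzyme control.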
VDR inhibitor: blocks the human vitamin D receptor. P11473. VDR-SRC2-3 peptide fluorescence polarization, 2 h. Potency, µM, most hits filed as inhibitors. hit rate 0.93% among 400,000. AID 504847
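After 23 nl compound addition and a short centrifugation, plates sat for 2 hours at ambient temperature; polarization of fluorescence then indicated loss of VDR binding to peptide SRC2-3.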
TrxR1 substrate: rat thioredoxin reductase 1 substrate activity | O89049 | purified TrxR1 substrate turnover, NADPH consumption readout | Potency, µM (series often up to 114 µM) | hit rate 0.01% among 390,000 | AID 588456; also: nearly all actives have a fitted effect of over 50% in size
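Rat TrxR1, dispensed at 90 nM, was prereduced with 400 uM NADPH (final) for 5 min at ~22 deg C, then incubated with compound 15 min before 400 uM selenite. A first-read NADPH fluorescence drop versus no-compound background flagged substrates.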
Sfp inh: blocks B. subtilis Sfp PPTase activity; AID 1490; Biochemical Sfp PPTase activity, qHTS; hit rate 3.5% among 310,000; Potency, µM, most hits filed as inhibitors;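 also: the enzyme is Sfp with the accession as filed and its product quenches rhodamine fluorescence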
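Sfp 15 nM + cpd, 15 min RT; start w/ rhodamine-CoA 5 uM, BHQ-2-YbbR 12.5 uM (final); 50 mM Hepes pH 7.6, 10 mM MgCl2, 0.01% NP-40, 0.01% BSA; read 525/598 nm at 0 and 30 min.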
Numbers stand for hits; - = inactive; ? = inconclusive; . = no result given; [ ] = dose if it differs, or a comment. The list is not random: actives were taken first. Their share in the collection is about 5.2%. Calls follow the shape of the dose curve; as a rule, active = well fitted curve in the direction sought with a large enough effect; inconclusive = small, poorly fitted or top-dose-only effect, or another doubt; inactive = no such curve, though single readings can be large; an effect the other way counts as inactive or inconclusive.

SMILES	PLK1 PBD inh	TrxR1 inh	IDH1 R132H inh	VDR inhibitor	TrxR1 substrate	Sfp inh
c1ccc(C2=NNC(=NC3CC3)SC2)cc1	-	-	-	-	-	44.7µM
CC(C)(C)C1=CC(=O)C(=O)C(C(C)(C)C)=C1	3.8µM	-	-	?	-	1.1µM
Cc1noc(C)c1-c1ccc2ncnc(NCc3ccc4c(c3)OCO4)c2c1	.	.	.	.	.	-
C[C@H](NC(=O)CNC(=O)[C@@H](NC(=O)[C@H](Cc1ccccc1)NC(=O)CNC(=O)CNC[C@@H](N)Cc1ccccc1)[C@@H](C)O)C(=O)N[C@@H](CCCN=C(N)N)C(=O)N[C@@H](CCCCN)C(=O)N[C@@H](CO)C(=O)N[C@@H](C)C(=O)N[C@@H](CCCN=C(N)N)C(=O)N[C@@H](CCCCN)C(N)=O	.	.	.	-	.	-
N#Cc1c(NCCCO)nc(-c2ccco2)c2c1CCCC2	-	-	-	-	-	40µM
O=S(=O)(N/N=C\c1c(F)cccc1Cl)c1ccc(Cl)cc1	15µM	-	-	?	-	-
COc1ccc(S(=O)(=O)Nc2ccc3c(c2)CCC3)cc1	3.77µM	-	-	44.7µM	-	-
COC(=O)c1ccccc1NC(=O)CCCn1nc(C)c2sc3ccccc3c2c1=O	.	-	-	-	-	.
CS(=O)(=O)NCCn1ccc2ccccc21	29.9µM	-	-	-	-	-
COc1ccc(CCC(C)Nc2ccccc2F)cc1 (stereo not drawn)	-	-	-	-	-	-
COc1ccc(CNC(=O)COC(=O)c2cc(-c3ccc(Cl)s3)nc3ccccc23)cc1	-	-	-	-	-	-
CCS(=O)(=O)c1ncc(Cl)c(C(=O)N2CCN(c3ccc(OC)cc3)CC2)n1	.	3.16µM	.	?	-	.
COc1ccc(Cn2c(CCC(=O)Nc3cccc(Cl)c3)nc3cccnc32)cc1	.	-	-	-	-	.
c1ccc2sc(N3CCOCC3)nc2c1	-	-	-	-	-	-
CCn1c(CSc2nnc3ccccn23)nc2cc(C(=O)O)ccc21	-	-	-	?	-	-
Cc1ccc(NC(=O)[C@H](C)NC(=O)C2CCN(C(=O)[C@@H](N)C(C)C)CC2)cc1	-	-	-	-	-	-
O=C1CCCC2=C1C(c1ccc(Cl)cc1)N=C(Nc1nc3ccccc3o1)N2 (stereo not drawn)	.	-	.	-	-	.
CC(=O)c1cccc(S(=O)(=O)NC2CCSc3ccccc32)c1 (stereo not drawn)	27µM	-	-	-	-	-
Cc1ccc(Cl)cc1-n1c(=O)cc(N2CCN(c3ccc(F)cc3)CC2)[nH]c1=O	.	-	-	-	-	.
COCc1ccc(C(=O)NCC2(N3CCCCC3)CCCCC2)cc1	29.9µM	-	-	?	-	-
COc1cc(OC)cc(C(=O)NCC(=O)OCC(=O)N2CCc3ccccc32)c1	27µM	-	-	?	-	-
O=C1N/C(=C/c2ccc(N3CCOCC3)o2)C(=O)N1c1cccc(Cl)c1	-	3.16µM	-	?	-	8.91µM
O=S1(=O)C=CC(Nc2ccccc2)C1 (stereo not drawn)	27µM	-	-	?	-	-
Cc1ccccc1NC(=S)NC(=O)c1cncc(Br)c1	-	13µM	-	-	-	-
Fc1ccccc1N1CCN(c2nnnn2-c2ccccc2)CC1	-	-	-	-	-	-
SMILES	PLK1 PBD inh	TrxR1 inh	IDH1 R132H inh	VDR inhibitor	TrxR1 substrate	Sfp inh
CCN(C(=O)Cn1nc(Cc2ccncc2)c2ccccc2c1=O)c1cccc(Cl)c1	.	-	-	-	-	.
COc1cccc(NC(=O)CN2CCSc3ccccc32)c1	-	-	-	-	-	63µM
CC(=O)NC1CCC(=O)C=C1c1ccccc1 (stereo not drawn)	-	-[11.4 µM]	-	-	-	.
COc1cc(C(=S)N2CCOCC2)ccc1OC(=O)/C=C/c1ccco1	-	-	-	-	-	56µM
COc1ccc(CCn2c(-c3ccc(Cl)cc3)n[nH]c2=S)cc1OC	-	-	-	-	-	?
CCCn1c(=O)c2ccccc2n2c(SCC(=O)NCc3cccs3)nnc12	27µM	-	-	-	-	-
CS(=O)(=O)c1ccc2c(c1)sc1nc(=O)c(/C=C3/C=CC(=O)C(O)=C3)c(N)n12	-	?	-	-	-	32µM
COC[C@H]1CCCN1c1ccc2c(c1)O[C@H](COCc1ccccc1)CN([C@H](C)c1ccccc1)S2(=O)=O	-	.	.	.	.	.
CC(=O)OCCCNc1cc(Sc2nc3ccccc3s2)c2nonc2c1[N+](=O)[O-]	2.12µM	0.316µM	-	?	-	2.51µM
CS(=O)(=O)Nc1ccc(-c2nc3ccccc3s2)cc1	.	79µM	.	-	-	.

Compound activity (PubChem)
